tested on: T1, LOK; settings: concentration: 1 μM, replicates: in singlicate; n = 1
T1 construct: gene STK10
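Further: KINOMEscan kinase panel screen.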

Row | SMILES | %Inh
1 | COc1cccc(NC(=O)Nc2ccc(C)c(-c3ccc(C(=O)Nc4ccncc4)cc3)c2)c1 [GSK1398474] | 0%
2 | CS(=O)(=O)Cc1ccc(Nc2nccc(-c3c(-c4cccc(NC(=O)C5CCCCC5)c4)nn4ncccc34)n2)cc1 [GSK350559] | 81%
3 | COc1ccc(Nc2nccc(-c3ccc(NC(=O)c4cc5cc(F)ccc5[nH]4)cc3)n2)cc1 [GSK1229496] | 0%
4 | Cc1cccc2c(-c3ccncn3)c(-c3ccc(F)cc3)nn12 [GW515532] | 0%
5 | NS(=O)(=O)c1cccc(N/C=C2\C(=O)Nc3ccc(S(=O)(=O)Cc4c(Cl)cccc4Cl)cc32)c1 [GSK398099] | 0%
6 | O=C(Nc1n[nH]c2nc(-c3ccco3)c(Br)cc12)C1CCN(Cc2ccccc2)C1.O=C(O)[C@H](O)[C@@H](O)C(=O)O (stereo not drawn) [SB-742034] | 0%
7 | COc1ccc(-c2coc3ccc(-c4nnc(C)o4)cc23)cc1 | 0%
8 | O=c1cc(N2CCOCC2)nc2n(Cc3ccccc3F)ccn12 [GSK2297428] | 0%
9 | COC(=O)c1cccc(NC(=O)NC2CCN(c3ccnc(Nc4ccc(F)cc4)n3)C2)c1 (stereo not drawn) [GSK1379725] | 0%
10 | Cc1c(Cn2c(C)c(C)n3c(=O)cc(N4CCOCC4)nc23)cccc1C(F)(F)F [GSK2328680] | 0%
11 | CNC(=O)c1ccc(C)c(-n2c(C)cc(OCc3ccc(F)cc3F)c(Br)c2=O)c1 | 0%
12 | COc1ccc(Nc2nccc(N3CCC(NC(=O)c4cc5ccccc5s4)C3)n2)cc1 (stereo not drawn) [GSK1379738] | 0%
13 | CC(=O)c1cccc(NC(=O)NC2CCN(c3ccnc(Nc4ccc(F)cc4)n3)C2)c1 (stereo not drawn) [GSK1379710] | 0%
14 | O=C1NC(=O)C(c2ccc(Cl)cc2)=C1Nc1cccc(Cl)c1 [SB-317651] | 0%
15 | Cc1ccc(NC(=O)Nc2ccccc2F)cc1-c1ccc(C(=O)Nc2ccncc2)cc1 [GSK1398477] | 33%
16 | Cc1ccc(NC(=O)c2ccc(Cl)cc2)cc1-c1ccc(C(=O)Nc2ccncc2)cc1 [GSK1398467] | 0%
17 | Cc1ccccc1-c1cc(-c2c[nH]nc2-c2ccccn2)ccn1 [GW680061] | 0%
18 | CC[C@@H]1CO[C@H](C(=O)Nc2ccccc2)CN1c1cc(-c2ccc3c(N)n[nH]c3c2)nc(NC)n1 [GSK2376236] | 0%

Row | SMILES | %Inh
19 | COc1ccc(CSc2nnc(-c3ccc4ncsc4c3)o2)cc1C(F)(F)F | 0%
20 | Cc1ccc(-c2nc(Nc3ccncc3)c3ccccc3n2)s1 [GSK189015] | 1%
21 | Cc1ccccc1Cn1ccn2c(=O)cc(N3CCOCC3)nc12 [GSK2269905] | 0%
22 | CS(=O)(=O)CCNCc1nc(-c2ccc3ncnc(Nc4ccc5c(cnn5Cc5ccccc5)c4)c3c2)cs1.Cl.Cl [GW569716] | 0%
23 | Cc1nccc(-c2c(-c3ccc(F)cc3)ncn2CCCN2CCOCC2)n1.Cl [SB-282975] | 9%
24 | Cn1cncc1C(=O)NC1CCN(c2ccnc(Nc3ccc(F)cc3)n2)C1 (stereo not drawn) [GSK1379717] | 0%
25 | CN1c2ccc(-c3ccc(C(N)=O)cc3)cc2-c2[nH]ncc2S1(=O)=O | 5%
26 | CC(C)c1cc(-c2ccc3c(N)n[nH]c3c2)nc(N)n1 [GSK2250882] | 0%
27 | O=C(Nc1n[nH]c2nc(-c3cccs3)c(Br)cc12)C1CC1 [SB-735297] | 18%
28 | Cc1ccc(NC(=O)Nc2ccc(Cl)cc2)cc1-c1ccc(C(=O)Nc2ccncc2)cc1 [GSK1398472] | 35%
29 | Fc1ccc(-c2nn3cccc(F)c3c2-c2ccncc2)cc1 [GW475620] | 8%
30 | CC(C)c1ccc(O)cc1Nc1ccnc2ccc(C(F)(F)F)cc12 [GW482059] | 0%
31 | Fc1ccc(-c2nc3n(c2-c2ccncc2)CCS3)cc1 [GI98581] | 0%
32 | O=C(Nc1n[nH]c2cc(-c3ccsc3)ccc12)C1CC1 [SB-732932] | 3%
33 | Cc1cnc(N)c(/C=C/c2cncc(C(=O)NCCc3ccc(Cl)cc3Cl)c2)c1.Cl [GSK190937] | 0%
34 | CC(=O)c1c(C)c2cnc(Nc3ccc(N4CCNCC4)cn3)nc2n(C2CCCC2)c1=O | 0%
35 | COc1ccc2cc(-c3nc(-c4ccccc4C(C)C)[nH]c3-c3ccncc3)ccc2c1 [SB-660566] | 61%
36 | CCc1ccc(-c2ccc3c(c2)-c2n[nH]cc2S(=O)(=O)N3C)cc1 | 3%

— PMC5540273 (PLoS ONE, 2017)
